# Sampled rows, rich in hits. Any-hit rate of the full collection: about 6.9%.
# SW480 rerep: A quantitative high throughput screen for small molecules that induce DNA re-replication in SW480 colon adenocarcinoma cells. Potency, µM (highest dose often 46.1 µM), without a hit: at the top dose re-replication activation, hits mostly activators. SW480 DNA re-replication, Hoechst DNA content imaging, 48 h. 340,000 compounds, 1.8% hits; also: potency is read from the fitted curve at half-maximal effect; % of control where 0% means no effect; nearly all actives have a fitted effect of over 55% in size
#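 Cells (250 per well) received 23 nL compound or DMSO by pin tool and were kept 48 hr at 37 C, 5% CO2. Nuclei were then stained with Hoechst for 40 min and scanned for DNA content.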
# KB-V1 MDR tox: qHTS assay for MDR1-selective chemotherapeutics: Primary screen using the drug-selected MDR subline cells KB-V1; AID 1347076, 2019; 400,000 compounds, 3.4% hits; Potency, µM (titrated, usually from 46.1 µM), usual class: cytotoxic; KB-V1 MDR cells viability, CellTiter-Glo, 72 h; also: potency is read from the fitted curve at half-maximal effect; % is scaled to controls: 0 for no effect and ±100 for the full control effect; nearly all actives have a fitted effect of over 60% in size
#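 Cells of the MDR subline KB-V1 are plated, dosed with compound at multiple concentrations, and incubated 72 h at 37 degrees C; CellTiter-Glo is then added and luminescence read after 10 min.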
# MCF10A rereplic: A quantitative high throughput screen for small molecules that induce DNA re-replication in MCF 10a normal breast cells | 350,000 compounds, 2.9% hits | MCF 10A DNA re-replication, Hoechst nuclear intensity, 48 h | Potency, µM (highest dose often 46.1 µM), for the others: top-dose activity, positive = re-replication, hits mostly activators; also: potency is read from the fitted curve at half-maximal effect; % of control where 0% means no effect; nearly all actives have a fitted effect of over 50% in size
# Giardia kill: Small Molecules that selectively kill Giardia lamblia: qHTS. Giardia lamblia trophozoite viability. activity change, % at 7.66 µM, hits read low. 340,000 compounds, 0.15% hits. AID 540267, 2011; in the data active = activity change below about -80%; inconclusive = between about -30% and that limit;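 also: parasites exposed to compound for two days anaerobically before the ATP read; % is scaled to controls: 0 for no effect and ±100 for the full control effect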
#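 Luminescent ATP signal served as the viability read-out, measured 15-30 min after adding ATP detection reagent to trophozoites that had been incubated with compounds for 48 hrs at 37 deg C anaerobically at 100 cells/well.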
# KB-3-1 cytotox: qHTS assay for MDR1-selective chemotherapeutics: Primary screen using the parental adenocarcinoma cell KB-3-1 | KB-3-1 viability, CellTiter-Glo ATP luminescence, 72 h | Potency, µM (top dose mostly 46.1 µM), most hits filed as cytotoxic | 400,000 compounds, 1.4% hits | AID 1347075, 2019; also: potency is read from the fitted curve at half-maximal effect; % is scaled to controls: 0 for no effect and ±100 for the full control effect; nearly all actives have a fitted effect of over 60% in size
#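 Cytotoxicity measured as CellTiter-Glo luminescence after 72 h at 37 C. Compound titrations were pinned onto drug-naive KB-3-1 parental adenocarcinoma cells grown in DMEM with 10% FBS, and normalized data fitted to concentration-response curves.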
# ASM inhibitor: Inhibitors of Secretory Acid Sphingomyelinase (S-ASM): qHTS. Sphingomyelin phosphodiesterase (Homo sapiens), P17405. placental ASM, HMU-PC fluorogenic substrate, 60 min. 340,000 compounds, 0.006% hits. Potency, µM (highest dose often 57.5 µM), without a hit: at the highest dose activity change, negative = inhibition, most hits filed as inhibitors; also: potency is read from the fitted curve at half-maximal effect
# Target sequence (P17405 47-631 limits assumed): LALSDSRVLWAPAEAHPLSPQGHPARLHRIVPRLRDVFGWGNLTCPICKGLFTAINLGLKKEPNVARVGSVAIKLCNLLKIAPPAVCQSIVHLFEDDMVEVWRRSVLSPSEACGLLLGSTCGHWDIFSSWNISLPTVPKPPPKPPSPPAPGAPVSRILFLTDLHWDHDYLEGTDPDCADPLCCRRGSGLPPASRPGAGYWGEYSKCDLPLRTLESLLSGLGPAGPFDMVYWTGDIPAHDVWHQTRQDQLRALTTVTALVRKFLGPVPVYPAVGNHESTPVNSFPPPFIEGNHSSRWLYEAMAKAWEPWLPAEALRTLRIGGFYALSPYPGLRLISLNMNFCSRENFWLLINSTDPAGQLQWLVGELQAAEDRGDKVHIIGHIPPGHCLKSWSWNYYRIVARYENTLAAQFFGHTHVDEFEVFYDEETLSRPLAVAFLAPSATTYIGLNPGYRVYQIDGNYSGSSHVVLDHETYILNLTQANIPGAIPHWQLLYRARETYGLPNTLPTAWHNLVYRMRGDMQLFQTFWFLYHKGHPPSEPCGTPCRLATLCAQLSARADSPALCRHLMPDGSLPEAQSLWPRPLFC
#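 Human placenta-derived ASM enzyme was preincubated with compound for 10 minutes at room temperature, then given fluorogenic substrate HMU-PC0 (9 uM final) for 60 minutes at 37 °C; a pH 10 stop preceded fluorescence reading at Ex 386/Em 447 nm.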
# * = called active by the depositor; i = inactive; ? = inconclusive; . = not tested or not shown; ! = not confirmed by another sample; [ ] = another dose, or the depositor's remark. Unless noted, calls follow the shape of the dose curve; as a rule, active = well fitted curve in the direction sought with a large enough effect; inconclusive = small, poorly fitted or top-dose-only effect, or another doubt; inactive = no such curve, though single readings can be large; an effect the other way counts as inactive or inconclusive.
SMILES,SW480 rerep,KB-V1 MDR tox,MCF10A rereplic,Giardia kill,KB-3-1 cytotox,ASM inhibitor
Cc1nn(Cc2ccc(Cl)cc2)c(C)c1NC(=O)CSc1nc2c(c(C(F)(F)F)n1)CCc1ccccc1-2,?,8.2µM*,?,-8,i,-2%
O=C(Nc1ccccc1)c1ccc(S(=O)(=O)N2CCCC2)cc1,-6%,i,-2%,-2,i,-1%
O=C(Nc1ccc2ccccc2c1)c1cccnc1,-1%,i,1%,-2,i,-1%
CN(C)CC(C)(C)NS(=O)(=O)c1ccc(Cl)cc1,?,i,15µM*,-9,i,-2%
CCc1ccc(-n2c(SCC(=O)c3ccc4c(c3)NC(=O)CO4)nc3ccccc3c2=O)cc1,1%,?,-4%,7,21µM*,0%
COCCNC(=O)/C(C#N)=C/C=C/c1ccccc1[N+](=O)[O-],23%,?,15µM*,-3,i,-4%
COc1ccc(CN(C)CC(=O)NC(=O)NCc2ccccc2)cc1OC,-2%,i,0%,4,i,4%
COc1ccc(NC(=O)c2cc([N+](=O)[O-])ccc2O)cc1,18%,?,?,-89*,18µM*,-2%
COc1ccc(-c2cn3cc(Cl)ccc3n2)cc1OC,4%,16µM*,18%,-8,i,21%
Cc1ccc(NC(=O)CSc2ccccc2NC(=O)c2ccccc2Cl)cc1Cl,2%,3.7µM*,14%,-10,?,-6%
Cc1cc(NC(=O)CSc2nc(C(C)C)nc3ccccc23)no1,?,?,26µM*,5,?,2%
COc1ccc(Nc2nc(NCCN3CCOCC3)nc(Nc3ccc(OC)cc3)n2)cc1,11%,i,9%,11,i,-2%
O=C(NCc1ccco1)c1cccc2c1C(=O)c1ccc(/C=C/c3ccccc3)cc1S2(=O)=O,?,i,9.2µM*,2,?,-2%
O=C1c2ccccc2C(=O)c2c1cccc2N(CCO)CCO,-12%[1.84 µM],i,-26%,?,i,-5%
O=C1CC(N2CCN(c3nc4ccccc4s3)CC2)C(=O)N1c1cccc(F)c1 (configuration not stated),-22%,i,5%,-5,18µM*,-15%
CC(C)(C#CC(O)(c1ccccc1)c1ccccc1)N1CCCC1,-7%,i,0.82µM*,6,i,8%
COc1ccc(CN(Cc2ccccc2)C(=O)CN2CCN(C)CC2)cc1COc1ccc(NC(C)=O)cc1,.,.,.,-1,.,.
C=CCNC(=S)N/N=C/c1ccc(-c2ccc(OC)cc2)o1,?,7.3µM*,21µM*,37,?,339%
Cc1ccc2c(c1)C(=O)N1[C@H]3c4cc(C)ccc4OC[C@@H]3[C@H](c3ccccc3)[C@]1(C)C(=O)N2,?,?,5.8µM*,-5,?,-17%
CC1COc2ccccc2N1S(=O)(=O)c1ccc(Cl)cc1 (configuration not stated),?,i,21µM*,-2,i,-5%
Cc1cc(C)c(NC(=O)CSc2nc3ccccc3c3nc(CCn4cncc4C)nn23)c(C)c1,.,i,.,.,i,.
CCOC(=O)c1cc(S(=O)(=O)N2CCc3ccccc32)cn1C,-1%,i,5%,17,i,3%
